# Measurements taken from PubChem BioAssay.
# Values without a mark were called inactive. Where a call stands in place of a potency, no number is given. For part of these data: Potency and affinity values are given separately. Activity calls are given as the source filed them. Unless noted, how the calls were made is not given here.
# Columns and labels:
# [1] = antimalarial activity against Dd2 strain (AID 2302;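 active means growth inhibition above 50% at the single 2 µM test dose, taken to imply half-maximal potency below 2 µM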); settings: P. falciparum Dd2 in RBCs, LDH growth readout, 72 h; at 2 µM; hits give high values
# [2] = HepG2 cytotoxicity, primary screen, cytotoxicity control for P. falciparum antimalarial project, cell-based, ATP luminescence (AID 2303;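 active means inhibition above 50%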); settings: HepG2 viability, 24-48 h, at 10 µM, hits give high values
# [3] = biological target: L-lactate dehydrogenase (Plasmodium falciparum (isolate CDC / Honduras)) (UniProt Q27743); assay: PfLDH activity inhibition – cell lysate, 3D7 strain, counter-screen for P. falciparum growth inhibition project (AID 2304); settings: P. falciparum 3D7 crude extract, LDH APAD/NBT absorbance; at 2 µM; hits give high values
# Chain of L-lactate dehydrogenase (Plasmodium falciparum (isolate CDC / Honduras)) (Q27743 whole entry, looked up): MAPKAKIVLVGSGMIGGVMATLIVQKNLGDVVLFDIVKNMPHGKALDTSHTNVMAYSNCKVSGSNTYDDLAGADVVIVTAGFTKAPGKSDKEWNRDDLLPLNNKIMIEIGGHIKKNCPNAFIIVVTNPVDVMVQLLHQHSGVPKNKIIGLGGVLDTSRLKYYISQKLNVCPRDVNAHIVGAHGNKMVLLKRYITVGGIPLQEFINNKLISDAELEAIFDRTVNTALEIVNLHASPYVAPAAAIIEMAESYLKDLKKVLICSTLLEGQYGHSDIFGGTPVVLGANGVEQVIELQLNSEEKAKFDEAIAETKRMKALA
# [4] = inhibition of 3D7 malaria parasite growth – strain 3D7 (AID 2306); settings: P. falciparum 3D7 erythrocytic growth, LDH absorbance, 72 h; at 2 µM; hits give high values
# [5] = biological target: Calcium-dependent protein kinase 1 (Plasmodium falciparum (isolate 3D7)) (UniProt P62344); assay: PfCDPK1 kinase inhibitors, biochemical, TCAMS library (AID 1159585; cut-off not given, nearly all actives have IC50 up to about 0.98 µM;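 further: inhibitors leave more ATP so luminescence rises with inhibition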); settings: recombinant PfCDPK1, Kinase-Glo ATP depletion luminescence
# Chain of Calcium-dependent protein kinase 1 (Plasmodium falciparum (isolate 3D7)) (P62344 whole entry, looked up): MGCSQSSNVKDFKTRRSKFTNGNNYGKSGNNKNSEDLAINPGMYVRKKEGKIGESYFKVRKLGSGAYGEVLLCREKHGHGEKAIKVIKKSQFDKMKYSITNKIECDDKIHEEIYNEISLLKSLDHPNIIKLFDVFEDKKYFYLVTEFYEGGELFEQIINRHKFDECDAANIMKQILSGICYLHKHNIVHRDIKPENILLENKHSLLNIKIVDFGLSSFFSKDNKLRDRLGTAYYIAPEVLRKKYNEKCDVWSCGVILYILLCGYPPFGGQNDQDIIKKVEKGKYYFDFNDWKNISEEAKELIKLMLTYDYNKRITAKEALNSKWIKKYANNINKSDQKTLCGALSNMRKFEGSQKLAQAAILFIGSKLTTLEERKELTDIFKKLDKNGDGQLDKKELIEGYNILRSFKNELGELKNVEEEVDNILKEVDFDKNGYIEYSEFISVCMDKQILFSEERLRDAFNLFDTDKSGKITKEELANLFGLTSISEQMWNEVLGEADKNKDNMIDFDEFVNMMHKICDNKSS
# [6] = biological target: Plasmodium falciparum protein kinase 6 (PK6, PF3D7_1337100) (UniProt Q8IDW1); assay: PfPK6 kinase inhibitors, biochemical, TCAMS library (AID 1159586); settings: recombinant PfPK6, Kinase-Glo ATP depletion luminescence
# Chain of Plasmodium falciparum protein kinase 6 (PK6, PF3D7_1337100) (Q8IDW1 1-305): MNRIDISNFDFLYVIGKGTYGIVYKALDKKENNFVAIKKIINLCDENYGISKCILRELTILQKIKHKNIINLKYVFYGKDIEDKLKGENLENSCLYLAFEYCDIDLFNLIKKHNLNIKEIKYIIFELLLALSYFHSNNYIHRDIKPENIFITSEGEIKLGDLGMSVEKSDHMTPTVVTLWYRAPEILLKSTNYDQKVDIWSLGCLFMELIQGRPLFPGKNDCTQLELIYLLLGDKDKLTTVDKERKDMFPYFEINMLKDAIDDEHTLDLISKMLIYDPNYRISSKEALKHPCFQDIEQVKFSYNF
# [7] = biological target: Protein kinase 7 (PK7), Plasmodium falciparum 3D7 (PF3D7_0213400) (UniProt Q7YTF7); assay: inhibition of Plasmodium PK7 catalytic activity – biochemical, TCAMS antimalarial set, Kinase-Glo luminescence (AID 1159587); settings: recombinant PfPK7, Kinase-Glo ATP depletion luminescence
# Chain of Protein kinase 7 (PK7), Plasmodium falciparum 3D7 (PF3D7_0213400) (Q7YTF7 1-343): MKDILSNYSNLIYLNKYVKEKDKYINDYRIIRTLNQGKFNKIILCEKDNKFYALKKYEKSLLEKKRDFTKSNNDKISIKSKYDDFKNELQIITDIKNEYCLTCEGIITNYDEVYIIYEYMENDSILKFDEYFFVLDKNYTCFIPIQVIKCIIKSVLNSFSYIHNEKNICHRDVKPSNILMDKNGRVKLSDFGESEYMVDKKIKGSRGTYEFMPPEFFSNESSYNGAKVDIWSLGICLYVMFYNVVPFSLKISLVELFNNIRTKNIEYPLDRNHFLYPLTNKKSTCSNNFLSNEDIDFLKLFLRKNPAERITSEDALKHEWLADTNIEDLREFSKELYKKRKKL
# [8] = biological target: Calcium-dependent protein kinase 4 (Plasmodium falciparum (isolate 3D7)) (UniProt Q8IBS5); assay: PfCDPK4 kinase inhibitors, biochemical, TCAMS library (AID 1159588; cut-off not given, nearly all actives have IC50 up to about 0.91 µM); settings: recombinant PfCDPK4, Kinase-Glo ATP depletion luminescence
# Chain of Calcium-dependent protein kinase 4 (Plasmodium falciparum (isolate 3D7)) (Q8IBS5 whole entry, looked up): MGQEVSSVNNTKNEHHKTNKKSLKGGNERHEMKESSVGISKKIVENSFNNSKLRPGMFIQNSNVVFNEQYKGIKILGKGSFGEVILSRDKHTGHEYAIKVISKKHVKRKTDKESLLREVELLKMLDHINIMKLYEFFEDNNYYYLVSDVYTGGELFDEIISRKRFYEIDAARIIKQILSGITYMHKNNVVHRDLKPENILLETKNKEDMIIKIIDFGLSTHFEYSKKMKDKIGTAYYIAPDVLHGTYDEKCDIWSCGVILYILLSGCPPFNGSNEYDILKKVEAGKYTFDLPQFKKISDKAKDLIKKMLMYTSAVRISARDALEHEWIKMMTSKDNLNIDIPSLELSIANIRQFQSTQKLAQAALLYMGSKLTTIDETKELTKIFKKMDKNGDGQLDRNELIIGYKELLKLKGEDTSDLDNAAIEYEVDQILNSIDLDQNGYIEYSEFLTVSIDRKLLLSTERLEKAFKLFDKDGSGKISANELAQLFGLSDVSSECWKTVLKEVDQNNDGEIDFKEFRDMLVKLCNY
SMILES,growth inhibition [1],inhibition [2],inhibition [3] [%],growth inhibition [4],outcome [5],outcome [6],outcome [7],outcome [8]
CC1(C)N=C(N)N=C(N)N1c1cccc(Cl)c1,96% (active),69% (active),-1,96% (active),inactive,inactive,inactive,inactive
COc1cc(/C=C/C(=O)NCC(CCNc2cc(=O)c3ccccc3[nH]2)NCc2cc(Br)cc(Br)c2)cc(OC)c1 (configuration not stated),28%,-11%,-4,90% (active),inactive,inactive,inactive,inactive
COc1ccc2nc(C)cc(N/N=C/C=C/c3ccccc3)c2c1,100% (active),27%,0,100% (active),inactive,inactive,inactive,inactive
CCc1c(C)c(C#N)c2nc3ccccc3n2c1NCc1ccco1,90% (active),-3%,6,99% (active),inactive,inactive,inactive,inactive
O=C(/C=C/c1c(Cl)cccc1Cl)NC1CCC(CN2CCC(Cc3cc4ccccc4[nH]3)CC2)CC1 (configuration not stated),17%,97% (active),-1,91% (active),inactive,inactive,inactive,inactive
Oc1ccc(CN2CCC(NCc3cccc(C(F)(F)F)c3)CC2)cc1,64% (active),10%,5,101% (active),inactive,inactive,inactive,inactive
CN(C)Cc1ccc(-c2ccc(NC(=O)c3ccc4c(=O)n(Cc5ccccc5)cnc4c3)cc2)cc1,39%,94% (active),-2,100% (active),inactive,inactive,inactive,inactive
CCc1nc2nc(C)cc(Nc3cc(C)cc(C)c3)n2n1,96% (active),21%,7,96% (active),inactive,inactive,inactive,inactive
Cc1ccc(CN2CCCN(Cc3cccc(NC(=O)c4ccc(-c5ccccc5)cc4)c3)CC2)cc1C,19%,43%,-4,84% (active),inactive,inactive,inactive,inactive
CCOc1ccc(C(C)NC(=O)c2cc(Cl)ccc2OC)cc1OCC (configuration not stated),99% (active),-1%,-2,101% (active),inactive,inactive,inactive,inactive
Cc1nc(N)nc(N)c1OCc1ccc(Cl)c(Cl)c1,5%,14%,-2,97% (active),inactive,inactive,inactive,inactive
COc1cc(C(=O)NC2CC(C)(C)N(C)C(C)(C)C2)ccc1-c1nc2cc(Cl)c(Cl)cc2[nH]1,99% (active),69% (active),5,100% (active),inactive,inactive,inactive,inactive
COc1ccc(CNCc2ccc(-c3cccc(-c4nc5ccccc5[nH]4)c3)cc2)cc1,85% (active),57% (active),-3,101% (active),inactive,inactive,inactive,inactive
O=C(Nc1cccc(CN2CCCN(Cc3ccc(O)cc3)CC2)c1)c1ccc2ccccc2c1,78% (active),20%,1,101% (active),inactive,inactive,inactive,inactive
Clc1cc(Nc2ncnc3cc(C#C[C@H]4CCCN4)sc23)cc2[nH]c(Cc3ccccc3)nc12,57% (active),29%,1,91% (active),inactive,inactive,inactive,inactive
Cc1ccc(NCC(=O)Nc2ccc(F)c(Cl)c2)cc1S(=O)(=O)N1CCOCC1,97% (active),2%,0,98% (active),inactive,inactive,inactive,inactive
COc1ccc(Nc2ccnc3cc4ccccc4cc23)cc1,73% (active),32%,3,101% (active),inactive,inactive,inactive,inactive
CCC(CC)OC(=O)C(C)c1cccc(C(=O)c2ccccc2)c1 (configuration not stated),0%,-8%,6,93% (active),inactive,inactive,inactive,inactive
CCCCCN1C(=O)N(c2ccc(Cl)c(Cl)c2)C(N(O)C(=O)Nc2ccc(Cl)c(Cl)c2)C1(C)C (configuration not stated),99% (active),-2%,6,94% (active),inactive,inactive,inactive,inactive
COc1cc(C(C)C)nc2ccc(NC(=O)c3ccc(C(=O)Nc4ccc5nc(C(C)C)cc(OC)c5c4)cc3)cc12,72% (active),39%,0,95% (active),inactive,inactive,inactive,inactive
O=C(Nc1cccc(CN2CCCN(Cc3ccc4c(c3)OCO4)CC2)c1)c1ccc2ccccc2c1,14%,7%,-2,86% (active),inactive,inactive,inactive,inactive
CCC(CC)CN1C(=O)C(C)(c2ccccc2)N=C1N (configuration not stated),11%,1%,-2,84% (active),inactive,inactive,inactive,inactive
CC(=O)N1c2ccccc2C(C)=CC1(C)C,11%,3%,1,97% (active),inactive,inactive,inactive,inactive
Cc1cccc2[nH]c(-c3ccc(-c4cccc(NC(=O)c5cncn5C)c4)cc3)nc12,1%,2%,2,100% (active),inactive,inactive,inactive,inactive
